Reference: PubChem BioAssay (Tox21)
Records with an inconclusive call do not appear. Calls of active or inactive are those of the source. Unless noted, calls follow the shape of the dose curve; as a rule, active = well fitted curve in the direction sought with a large enough effect in the repeat runs; inconclusive = weak or mixed curves; inactive = no such curve, though single readings can be large; an effect the other way counts as inactive or inconclusive.

Assays:
[1] = qHTS assay to identify small molecule antagonists of the vitamin D receptor (VDR) signaling pathway - cell viability counter screen (AID 743225); settings: VDR-bla HEK293T viability, CellTiter-Glo luminescence, 16 h; series mostly up to 61 µM; also: % is scaled to controls: 0 for no effect and ±100 for the full control effect; nearly all actives have a fitted effect of over 50% in size
How it was run: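 VDR-bla HEK 293T cells, 4 h pre-incubation at 37C, then compound plus 1-alpha,25-dihydroxyvitamin D3 (3 nM final) for 16 h. After the beta-lactamase FRET read, CellTiter-Glo was added to the same wells; luminescence after 30 min at room temperature.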

[2] = qHTS assay to identify small molecule agonists of the NFkB signaling pathway - cell viability counter screen (AID 1159515; calls by dose curve; also: % is scaled to controls: 0 for no effect and ±100 for the full control effect; nearly all actives have a fitted effect of over 55% in size); settings: NFkB-bla ME-180 viability, CellTiter-Glo luminescence, 5 h; series mostly up to 61 µM
How it was run: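 Parallel cytotoxicity counter screen in ME-180 cells carrying an NFkB-response-element beta-lactamase reporter, 2,000 cells/well. Compound exposure lasted 5 hr at 37 C, 5% CO2. Cell viability was quantified by CellTiter-Glo luminescence.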

[3] = qHTS assay to identify small molecule agonists of the endoplasmic reticulum stress response signaling pathway (AID 1159516; active = well fitted activation curve with a large enough effect in the signal ratio in the repeat runs, not every such curve was filed as active; the % refers to the signal ratio; also: % is scaled to controls: 0 for no effect and ±100 for the full control effect); settings: ESRE-bla HeLa, ER stress beta-lactamase reporter, 5 h; series mostly up to 61 µM
How it was run: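 Using a HeLa line with an ESRE-driven beta-lactamase gene, agonist activity was measured by FRET substrate fluorescence (460 and 530 nm emission) after cells were treated with compounds for 5 hr at 37 C and 5% CO2.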

[4] = qHTS assay to identify small molecule agonists of the endoplasmic reticulum stress response signaling pathway - cell viability counter screen (AID 1159517; calls by dose curve;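 also: HeLa cells carrying an ER stress response element beta-lactamase reporter; % is scaled to controls: 0 for no effect and ±100 for the full control effect; nearly all actives have a fitted effect of over 50% in size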); settings: ESRE-bla HeLa viability, CellTiter-Glo luminescence, 5 h; series mostly up to 61 µM
How it was run: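 In parallel with the ESRE reporter read, cytotoxicity was scored by CellTiter-Glo luminescence (30 min, room temperature) on HeLa ESRE-bla cells dosed for 5 hr.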

[5] = qHTS assay to identify small molecule antagonists of the retinoid-related orphan receptor gamma (ROR-gamma) signaling pathway - cell viability counter screen (AID 1159520); settings: Tet-on RORgamma CHO cells viability, ATP luminescence, 16 h; series mostly up to 92.4 µM; also: % is scaled to controls: 0 for no effect and ±100 for the full control effect; nearly all actives have a fitted effect of over 50% in size
How it was run: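 Tet-on ROR gamma CHO cells were given compounds for 2 hr, then doxycycline hyclate at 1 uM final, and incubated 16 hr at 37 C. Viability was measured as ATP content by CellTiter-Glo luminescence.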

[6] = biological target: Nuclear receptor ROR-gamma (Homo sapiens) (UniProt P51449); assay: qHTS assay to identify small molecule antagonists of the retinoid-related orphan receptor gamma (ROR-gamma) signaling pathway (AID 1159521;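 also: CHO cells with doxycycline inducible ROR-gamma driving an RORE luciferase reporter; top concentration of the series differs between compounds; % is scaled to controls: 0 for no effect and ±100 for the full control effect; nearly all actives have a fitted effect of over 50% in size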); settings: Tet-on RORgamma CHO cells, RORE-luciferase, 16 h; series mostly up to 92.4 µM
How it was run: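 Tet-on RORγ CHO cells carrying a ROR response element–luciferase reporter were pretreated with compounds for 2 h, then induced with 1 uM (final) doxycycline hyclate for 16 h at 37 C. Antagonism was read as decreased ONE-Glo luminescence.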

[7] = qHTS assay to identify small molecule agonists of the AP-1 signaling pathway - cell viability counter screen (AID 1159525; calls by dose curve; also: nearly all actives have a fitted effect of over 55% in size); settings: ME-180 AP-1-bla cells viability, ATP luminescence, 5 h; series mostly up to 76.8 µM
How it was run: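 Same-well cytotoxicity counter screen of the Tox21 10K library in ME-180 cells. The readout is ATP-dependent luminescence after 5 h compound treatment. Data are normalised to DMSO and tetra n-octyl ammonium bromide controls.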

[8] = qHTS assay to identify small molecule agonists of the AP-1 signaling pathway (AID 1159526; calls by dose curve; also: % is scaled to controls: 0 for no effect and ±100 for the full control effect); settings: ME-180 (cervical carcinoma) AP-1-bla reporter, beta-lactamase FRET ratio, 5 h; series mostly up to 76.8 µM
[9] = biological target: Retinoic acid receptor RXR-alpha (Homo sapiens) (UniProt P19793); assay: qHTS assay to identify small molecule agonists of the RXR signaling pathway (AID 1159527; calls by dose curve; also: % is scaled to controls: 0 for no effect and ±100 for the full control effect; nearly all actives have a fitted effect of over 35% in size); settings: HEK293T RXRa-UAS-bla, beta-lactamase ratio, 16 h; series mostly up to 76.8 µM
How it was run: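 GeneBLAzer RXR-alpha-UAS-bla HEK 293T cells in medium with 2% charcoal-stripped FBS, pre-incubated 5 hr at 37 C, then exposed to compounds 16 hr. Beta-lactamase reporter read by FRET substrate, 2 hr room temperature, 460/530 nm emission.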

[10] = qHTS assay to identify small molecule agonists of the RXR signaling pathway - cell viability counter screen (AID 1159529); settings: RXR-alpha-bla HEK293T viability, CellTiter-Glo, 16 h; series mostly up to 76.8 µM
How it was run: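 RXR-alpha-UAS-bla HEK 293T cells in medium with 2% charcoal-stripped FBS were preincubated 5 hr, then exposed to compounds for 16 hr at 37 C. Viability was read as CellTiter-Glo luminescence after 30 min at room temperature.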

[11] = qHTS assay to identify small molecule antagonists of the retinoid acid receptor (RAR) signaling pathway - cell viability counter screen (AID 1159551); settings: C3RL4 cells viability, ATP luminescence (CellTiter-Glo), 6 h; series mostly up to 92.4 µM; also: % is scaled to controls: 0 for no effect and ±100 for the full control effect; nearly all actives have a fitted effect of over 35% in size
How it was run: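 ATP-based viability, C3RL4 cells, 6 h at 37 C with 1 uM final retinol co-added after compound; luminescence read 30 min post CellTiter-Glo, RT.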

[12] = qHTS assay to identify small molecule antagonists of the estrogen related receptor (ERR) signaling pathway from Tox21 library - cell viability counter screen (AID 1224834); settings: ERR reporter cells viability, CellTiter-Fluor, 17.5 h; series mostly up to 92.4 µM; also: % is scaled to controls: 0 for no effect and ±100 for the full control effect; nearly all actives have a fitted effect of over 30% in size
How it was run: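 Compounds in DMSO were pinned onto ERR cells that had been incubated for 6 h, and the plates were held at 37 C for 17.5 h. CellTiter-Fluor reagent was then added and fluorescence was measured after 30 min.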

[13] = qHTS assay to identify small molecule antagonists of the retinoic acid receptor (RAR) signaling pathway (AID 1159552); settings: C3RL4 RARE luciferase reporter, retinol-stimulated, 6 h; series mostly up to 92.4 µM
How it was run: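 RARE-luc C3RL4 cells; cpds + 1 uM (final) retinol, 6 hr, 37 C/5% CO2; luciferase reagent, 30 min RT, luminescence readout. Inhibitors of retinol-driven signal scored.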

Retinoic acid receptor RXR-alpha (Homo sapiens), sequence (P19793 whole entry, looked up): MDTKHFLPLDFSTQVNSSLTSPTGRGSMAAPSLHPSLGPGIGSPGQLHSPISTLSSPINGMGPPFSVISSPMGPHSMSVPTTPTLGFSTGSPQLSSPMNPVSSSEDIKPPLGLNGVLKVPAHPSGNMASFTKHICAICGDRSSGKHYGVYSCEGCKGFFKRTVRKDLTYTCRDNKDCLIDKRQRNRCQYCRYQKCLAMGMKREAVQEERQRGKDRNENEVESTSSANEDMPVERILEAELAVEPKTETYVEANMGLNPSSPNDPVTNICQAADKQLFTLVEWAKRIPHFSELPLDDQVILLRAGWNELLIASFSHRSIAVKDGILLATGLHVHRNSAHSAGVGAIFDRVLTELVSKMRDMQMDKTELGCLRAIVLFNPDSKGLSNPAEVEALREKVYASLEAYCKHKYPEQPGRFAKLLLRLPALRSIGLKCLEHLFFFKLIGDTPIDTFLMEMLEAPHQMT

CC(CO)(CO)[N+](=O)[O-]
inactive: outcome [1] | outcome [2] | outcome [3] | outcome [4] | outcome [5] | Potency [6] | outcome [7] | outcome [8] | Potency [9] | Potency [10] | outcome [11] | Potency [12]

CC(C)C(=O)OC(=O)C(C)C
inactive: outcome [2] | outcome [3] | outcome [4] | outcome [5] | Potency [6] | outcome [7] | outcome [8] | Potency [9] | Potency [10] | outcome [11] | Potency [12]

COc1cccc(OC)c1C(=O)N[C@@H]1C(=O)N2[C@@H]1SC(C)(C)[C@@H]2C(=O)O
inactive: outcome [1] | outcome [2] | outcome [3] | outcome [4] | outcome [5] | Potency [6] | outcome [7] | outcome [8] | Potency [9] | Potency [10] | outcome [11] | Potency [12]

CCCCCCCCCCCCCCC(=O)O
inactive: outcome [1] | outcome [2] | outcome [3] | outcome [4] | outcome [5] | Potency [6] | outcome [7] | outcome [8] | Potency [9] | Potency [10] | outcome [11] | Potency [12]

NC(=O)NC1N=C([O][Al])NC1=O (configuration not stated)
inactive: outcome [1] | outcome [2] | outcome [3] | outcome [4] | outcome [5] | Potency [6] | outcome [7] | outcome [8] | Potency [9] | Potency [10] | outcome [11] | Potency [12]

C1CCC2(CCCCO2)OC1
inactive: outcome [1] | outcome [2] | outcome [3] | outcome [4] | outcome [5] | Potency [6] | outcome [7] | outcome [8] | Potency [9] | Potency [10] | outcome [11] | Potency [12]

NC(CCC(=O)O)C(=O)O (configuration not stated)
inactive: outcome [1] | outcome [2] | outcome [3] | outcome [4] | outcome [5] | Potency [6] | outcome [7] | outcome [8] | Potency [9] | Potency [10] | outcome [11]

Cc1ncc(COP(=O)(O)O)c(C=O)c1O
inactive: outcome [1] | outcome [2] | outcome [3] | outcome [4] | outcome [5] | Potency [6] | outcome [7] | outcome [8] | Potency [9] | Potency [10] | outcome [11] | Potency [12]

N[C@H](C(=O)O)[C@@H](O)c1ccc(O)c(O)c1
inactive: outcome [1] | outcome [2] | outcome [3] | outcome [4] | outcome [5] | Potency [6] | outcome [7] | outcome [8] | Potency [9] | Potency [10] | outcome [11] | Potency [12]

Cc1coc2ccccc2c1=O
inactive: outcome [2] | outcome [3] | outcome [4] | outcome [5] | Potency [6] | outcome [7] | outcome [8] | Potency [9] | Potency [10] | outcome [11] | Potency [12]

O=C(O)CNC(=O)c1ccc(CO)o1
inactive: outcome [1] | outcome [2] | outcome [3] | outcome [4] | outcome [5] | Potency [6] | outcome [7] | outcome [8] | Potency [9] | Potency [10] | outcome [11] | Potency [12]

O=C(O)CNC(=O)c1ccccc1
inactive: outcome [1] | outcome [2] | outcome [3] | outcome [4] | outcome [5] | Potency [6] | outcome [7] | outcome [8] | Potency [9] | Potency [10] | outcome [11] | Potency [12]

C[N+]1(CC2COC(c3ccccc3)(c3ccccc3)O2)CCCCC1 (configuration not stated)
inactive: outcome [1] | outcome [2] | outcome [3] | outcome [4] | activity, negative = cytotoxicity [5] -0.623% [at 19 µM] | activity change, negative = inhibition [6] 7.79% [at 19 µM] | viability change, negative = cytotoxic [7] 0.502% [at 15.8 µM] | activation [8] -1.1% [at 15.8 µM] | activation [9] -0.901% [at 15.8 µM] | activity change, negative = cytotoxicity [10] -2.46% [at 15.8 µM] | activity change, negative = cytotoxicity [11] -0.8% [at 19 µM] | viability change, negative = cytotoxic [12] 7.36% [at 19 µM]

CC(C#N)(CCC(=O)O)N=NC(C)(C#N)CCC(=O)O (configuration not stated)
inactive: outcome [1] | outcome [2] | outcome [3] | outcome [4] | outcome [5] | Potency [6] | outcome [7] | outcome [8] | Potency [9] | Potency [10] | outcome [11] | Potency [12]

O=S(=O)(O)c1cccc2ccccc12
inactive: outcome [2] | outcome [3] | outcome [4] | outcome [5] | Potency [6] | outcome [7] | outcome [8] | Potency [9] | Potency [10] | outcome [11] | Potency [12]

COc1cc(C)nc(-n2nc(C)cc2OC)n1
inactive: outcome [1] | outcome [2] | outcome [3] | outcome [4] | outcome [5] | Potency [6] | outcome [7] | outcome [8] | Potency [9] | Potency [10] | outcome [11] | Potency [12]

c1coc(CNc2ncnc3nc[nH]c23)c1
inactive: outcome [1] | outcome [2] | outcome [3] | outcome [4] | outcome [5] | Potency [6] | outcome [7] | outcome [8] | Potency [9] | Potency [10] | outcome [11] | Potency [12]

NS(=O)(=O)Cc1noc2ccccc12
inactive: outcome [1] | outcome [2] | outcome [3] | outcome [4] | outcome [5] | Potency [6] | outcome [7] | outcome [8] | Potency [9] | Potency [10] | outcome [11] | Potency [12]

C[N+]12CCC(CC1)C(OC(=O)C(O)(c1ccccc1)c1ccccc1)C2 (configuration not stated)
inactive: outcome [2] | outcome [3] | outcome [4] | outcome [5] | Potency [6] | outcome [7] | outcome [8] | Potency [10] | outcome [11]

CCCCCCCCN1CCCC1=O
inactive: outcome [2] | outcome [3] | outcome [4] | outcome [5] | Potency [6] | outcome [8] | Potency [9] | Potency [10] | outcome [11] | Potency [13] | Potency [12]

O=C(O)c1cn(C2CC2)c2cc(N3CCNCC3)c(F)cc2c1=O
inactive: outcome [2] | outcome [3] | outcome [4] | outcome [5] | Potency [6] | outcome [8] | Potency [9] | Potency [10] | outcome [11] | Potency [12]
